# Measurements: the supplement of paper PMC4466140
# What was measured:
# Experiment in all cases: SPOT peptide array binding signal intensity (averaged, normalized) (arbitrary units (background-subtracted, floor 0; scale differs between SH3 domains)); higher = stronger binding of the SH3 domain to the peptide
# AgAbp1 = biological target: AgAbp1
# How it was run: (§1)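 The binding signal is the normalized, background-subtracted spot intensity averaged over replicates; its arbitrary units differ between domains. It was obtained by incubating 10 μg/ml GST-fused SH3 domains from four yeast species overnight at 4°C in TBS-based blocking buffer on cellulose membranes with synthetic 15-mer peptides, cysteines replaced by serines, then detecting with anti-GST antibody, HRP anti-mouse secondary and luminol.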
# AgBbc1 = biological target: AgBbc1
# How it was run: as §1
# AgBem1-D1 = biological target: AgBem1-D1
# How it was run: as §1
# AgBzz1-D1 = biological target: AgBzz1-D1
# How it was run: as §1
# AgBzz1-D2 = biological target: AgBzz1-D2
# How it was run: as §1
# AgCyk3 = biological target: AgCyk3
# How it was run: as §1
# AgFus1 = biological target: AgFus1
# How it was run: as §1
# AgHof1 = biological target: AgHof1
# How it was run: as §1
# AgHse1 = biological target: AgHse1
# How it was run: as §1
# AgLsb1 = biological target: AgLsb1
# How it was run: as §1
# AgLsb4 = biological target: AgLsb4
# How it was run: as §1
# AgMyo5 = biological target: AgMyo5
# How it was run: as §1
# AgNbp2 = biological target: AgNbp2
# How it was run: as §1
# AgRvs167 = biological target: AgRvs167
# How it was run: as §1
# AgSho1 = biological target: AgSho1
# How it was run: as §1
# AgSla1-D1-D2 = biological target: AgSla1-D1-D2
# How it was run: as §1
# AgSla1-D3 = biological target: AgSla1-D3
# How it was run: as §1
# CaAbp1-D1 = biological target: CaAbp1-D1
# How it was run: as §1
# CaAbp1-D2 = biological target: CaAbp1-D2
# How it was run: as §1
# CaBbc1 = biological target: CaBbc1
# How it was run: as §1
# CaBem1-D1 = biological target: CaBem1-D1
# How it was run: as §1
# CaBzz1-D1 = biological target: CaBzz1-D1
# How it was run: as §1
# CaBzz1-D2 = biological target: CaBzz1-D2
# How it was run: as §1
# CaCyk3 = biological target: CaCyk3
# How it was run: as §1
# CaFus1 = biological target: CaFus1
# How it was run: as §1
# CaHof1 = biological target: CaHof1
# How it was run: as §1
# CaHse1 = biological target: CaHse1
# How it was run: as §1
# CaLsb1 = biological target: CaLsb1
# How it was run: as §1
# CaLsb4 = biological target: CaLsb4
# How it was run: as §1
# CaMyo5 = biological target: CaMyo5
# How it was run: as §1
# CaNbp2 = biological target: CaNbp2
# How it was run: as §1
# CaRvs167 = biological target: CaRvs167
# How it was run: as §1
# CaRvs167-3 = biological target: CaRvs167-3
# How it was run: as §1
# CaSho1 = biological target: CaSho1
# How it was run: as §1
# CaSla1-D1-D2 = biological target: CaSla1-D1-D2
# How it was run: as §1
# CaSla1-D3 = biological target: CaSla1-D3
# How it was run: as §1
# ScAbp1 = biological target: ScAbp1
# How it was run: as §1
# ScBbc1 = biological target: ScBbc1
# How it was run: as §1
# ScBem1-D1 = biological target: ScBem1-D1
# How it was run: as §1
# ScBzz1-D1 = biological target: ScBzz1-D1
# How it was run: as §1
# ScBzz1-D2 = biological target: ScBzz1-D2
# How it was run: as §1
# ScCyk3 = biological target: ScCyk3
# How it was run: as §1
# ScFus1 = biological target: ScFus1
# How it was run: as §1
# ScHof1 = biological target: ScHof1
# How it was run: as §1
# ScHse1 = biological target: ScHse1
# How it was run: as §1
# ScLsb1 = biological target: ScLsb1
# How it was run: as §1
# ScLsb2 = biological target: ScLsb2
# How it was run: as §1
# ScLsb3 = biological target: ScLsb3
# How it was run: as §1
# ScLsb4 = biological target: ScLsb4
# How it was run: as §1
# ScMyo3 = biological target: ScMyo3
# How it was run: as §1
# ScMyo5 = biological target: ScMyo5
# How it was run: as §1
# ScNbp2 = biological target: ScNbp2
# How it was run: as §1
# ScPex13 = biological target: ScPex13
# How it was run: as §1
# ScRvs167 = biological target: ScRvs167
# How it was run: as §1
# ScSho1 = biological target: ScSho1
# How it was run: as §1
# ScSla1-D1-D2 = biological target: ScSla1-D1-D2
# How it was run: as §1
# ScSla1-D3 = biological target: ScSla1-D3
# How it was run: as §1
# SpAbp1-D1 = biological target: SpAbp1-D1
# How it was run: as §1
# SpBbc1 = biological target: SpBbc1
# How it was run: as §1
# SpBzz1-D1 = biological target: SpBzz1-D1
# How it was run: as §1
# SpBzz1-D2 = biological target: SpBzz1-D2
# How it was run: as §1
# SpCyk3 = biological target: SpCyk3
# How it was run: as §1
# SpHof1 = biological target: SpHof1
# How it was run: as §1
# SpHof1-2 = biological target: SpHof1-2
# How it was run: as §1
# SpHof1-3 = biological target: SpHof1-3
# How it was run: as §1
# SpHse1 = biological target: SpHse1
# How it was run: as §1
# SpLsb1 = biological target: SpLsb1
# How it was run: as §1
# SpLsb4 = biological target: SpLsb4
# How it was run: as §1
# SpMyo1 = biological target: SpMyo1
# How it was run: as §1
# SpNbp2 = biological target: SpNbp2
# How it was run: as §1
# SpPex13 = biological target: SpPex13
# How it was run: as §1
# SpRvs167 = biological target: SpRvs167
# How it was run: as §1
# SpSla1-D1-D2 = biological target: SpSla1-D1-D2
# How it was run: as §1
# SpSla1-D3 = biological target: SpSla1-D3
# How it was run: as §1
binder,measurement,setting,value
ATNVPVAPPPPPASL,SPOT peptide array binding signal intensity,AgAbp1,≤ 0
same,SPOT peptide array binding signal intensity,AgBbc1,2.75
same,SPOT peptide array binding signal intensity,AgBem1-D1,≤ 0
same,SPOT peptide array binding signal intensity,AgBzz1-D1,1
same,SPOT peptide array binding signal intensity,AgBzz1-D2,≤ 0
same,SPOT peptide array binding signal intensity,AgCyk3,2
same,SPOT peptide array binding signal intensity,AgFus1,≤ 0
same,SPOT peptide array binding signal intensity,AgHof1,3
same,SPOT peptide array binding signal intensity,AgHse1,27
same,SPOT peptide array binding signal intensity,AgLsb1,≤ 0
same,SPOT peptide array binding signal intensity,AgLsb4,≤ 0
same,SPOT peptide array binding signal intensity,AgMyo5,468
same,SPOT peptide array binding signal intensity,AgNbp2,≤ 0
same,SPOT peptide array binding signal intensity,AgRvs167,≤ 0
same,SPOT peptide array binding signal intensity,AgSho1,≤ 0
same,SPOT peptide array binding signal intensity,AgSla1-D1-D2,4.5
same,SPOT peptide array binding signal intensity,AgSla1-D3,≤ 0
same,SPOT peptide array binding signal intensity,CaAbp1-D1,≤ 0
same,SPOT peptide array binding signal intensity,CaAbp1-D2,≤ 0
same,SPOT peptide array binding signal intensity,CaBbc1,≤ 0
same,SPOT peptide array binding signal intensity,CaBem1-D1,≤ 0
same,SPOT peptide array binding signal intensity,CaBzz1-D1,23
same,SPOT peptide array binding signal intensity,CaBzz1-D2,0.25
same,SPOT peptide array binding signal intensity,CaCyk3,4
same,SPOT peptide array binding signal intensity,CaFus1,≤ 0
same,SPOT peptide array binding signal intensity,CaHof1,1
same,SPOT peptide array binding signal intensity,CaHse1,0.5
same,SPOT peptide array binding signal intensity,CaLsb1,≤ 0
same,SPOT peptide array binding signal intensity,CaLsb4,≤ 0
same,SPOT peptide array binding signal intensity,CaMyo5,13.8
same,SPOT peptide array binding signal intensity,CaNbp2,18
same,SPOT peptide array binding signal intensity,CaRvs167,≤ 0
same,SPOT peptide array binding signal intensity,CaRvs167-3,6.5
same,SPOT peptide array binding signal intensity,CaSho1,≤ 0
same,SPOT peptide array binding signal intensity,CaSla1-D1-D2,≤ 0
same,SPOT peptide array binding signal intensity,CaSla1-D3,≤ 0
same,SPOT peptide array binding signal intensity,ScAbp1,1
same,SPOT peptide array binding signal intensity,ScBbc1,2.25
same,SPOT peptide array binding signal intensity,ScBem1-D1,≤ 0
same,SPOT peptide array binding signal intensity,ScBzz1-D1,≤ 0
same,SPOT peptide array binding signal intensity,ScBzz1-D2,2
same,SPOT peptide array binding signal intensity,ScCyk3,1
same,SPOT peptide array binding signal intensity,ScFus1,≤ 0
same,SPOT peptide array binding signal intensity,ScHof1,≤ 0
same,SPOT peptide array binding signal intensity,ScHse1,≤ 0
same,SPOT peptide array binding signal intensity,ScLsb1,0.25
same,SPOT peptide array binding signal intensity,ScLsb2,≤ 0
same,SPOT peptide array binding signal intensity,ScLsb3,≤ 0
same,SPOT peptide array binding signal intensity,ScLsb4,2
same,SPOT peptide array binding signal intensity,ScMyo3,1430
same,SPOT peptide array binding signal intensity,ScMyo5,161
same,SPOT peptide array binding signal intensity,ScNbp2,≤ 0
same,SPOT peptide array binding signal intensity,ScPex13,≤ 0
same,SPOT peptide array binding signal intensity,ScRvs167,≤ 0
same,SPOT peptide array binding signal intensity,ScSho1,≤ 0
same,SPOT peptide array binding signal intensity,ScSla1-D1-D2,≤ 0
same,SPOT peptide array binding signal intensity,ScSla1-D3,2.25
same,SPOT peptide array binding signal intensity,SpAbp1-D1,≤ 0
same,SPOT peptide array binding signal intensity,SpBbc1,≤ 0
same,SPOT peptide array binding signal intensity,SpBzz1-D1,125
same,SPOT peptide array binding signal intensity,SpBzz1-D2,≤ 0
same,SPOT peptide array binding signal intensity,SpCyk3,≤ 0
same,SPOT peptide array binding signal intensity,SpHof1,≤ 0
same,SPOT peptide array binding signal intensity,SpHof1-2,≤ 0
same,SPOT peptide array binding signal intensity,SpHof1-3,≤ 0
same,SPOT peptide array binding signal intensity,SpHse1,8.75
same,SPOT peptide array binding signal intensity,SpLsb1,≤ 0
same,SPOT peptide array binding signal intensity,SpLsb4,≤ 0
same,SPOT peptide array binding signal intensity,SpMyo1,339
same,SPOT peptide array binding signal intensity,SpNbp2,27.5
same,SPOT peptide array binding signal intensity,SpPex13,≤ 0
same,SPOT peptide array binding signal intensity,SpRvs167,≤ 0
same,SPOT peptide array binding signal intensity,SpSla1-D1-D2,≤ 0
same,SPOT peptide array binding signal intensity,SpSla1-D3,≤ 0
VPVAPPPPPASLGQS,SPOT peptide array binding signal intensity,AgAbp1,≤ 0
same,SPOT peptide array binding signal intensity,AgBbc1,≤ 0
same,SPOT peptide array binding signal intensity,AgBem1-D1,15
same,SPOT peptide array binding signal intensity,AgBzz1-D1,0.5
same,SPOT peptide array binding signal intensity,AgBzz1-D2,≤ 0
same,SPOT peptide array binding signal intensity,AgCyk3,≤ 0
same,SPOT peptide array binding signal intensity,AgFus1,≤ 0
same,SPOT peptide array binding signal intensity,AgHof1,≤ 0
same,SPOT peptide array binding signal intensity,AgHse1,17
same,SPOT peptide array binding signal intensity,AgLsb1,0.25
same,SPOT peptide array binding signal intensity,AgLsb4,≤ 0
same,SPOT peptide array binding signal intensity,AgMyo5,4.25
same,SPOT peptide array binding signal intensity,AgNbp2,≤ 0
same,SPOT peptide array binding signal intensity,AgRvs167,3
same,SPOT peptide array binding signal intensity,AgSho1,≤ 0
same,SPOT peptide array binding signal intensity,AgSla1-D1-D2,6
same,SPOT peptide array binding signal intensity,AgSla1-D3,1
same,SPOT peptide array binding signal intensity,CaAbp1-D1,2
same,SPOT peptide array binding signal intensity,CaAbp1-D2,4
same,SPOT peptide array binding signal intensity,CaBbc1,0.5
same,SPOT peptide array binding signal intensity,CaBem1-D1,≤ 0
same,SPOT peptide array binding signal intensity,CaBzz1-D1,89
same,SPOT peptide array binding signal intensity,CaBzz1-D2,9.5
same,SPOT peptide array binding signal intensity,CaCyk3,≤ 0
same,SPOT peptide array binding signal intensity,CaFus1,16
same,SPOT peptide array binding signal intensity,CaHof1,≤ 0
same,SPOT peptide array binding signal intensity,CaHse1,≤ 0
same,SPOT peptide array binding signal intensity,CaLsb1,0.75
same,SPOT peptide array binding signal intensity,CaLsb4,≤ 0
same,SPOT peptide array binding signal intensity,CaMyo5,13.5
DGNEEKPLLPTRPNK,SPOT peptide array binding signal intensity,SpBzz1-D2,≤ 0
same,SPOT peptide array binding signal intensity,SpCyk3,≤ 0
same,SPOT peptide array binding signal intensity,SpHof1,0.25
same,SPOT peptide array binding signal intensity,SpHof1-2,0.875
same,SPOT peptide array binding signal intensity,SpHof1-3,1.88
same,SPOT peptide array binding signal intensity,SpHse1,≤ 0
same,SPOT peptide array binding signal intensity,SpLsb1,1100
same,SPOT peptide array binding signal intensity,SpLsb4,3290
same,SPOT peptide array binding signal intensity,SpMyo1,≤ 0
same,SPOT peptide array binding signal intensity,SpNbp2,≤ 0
same,SPOT peptide array binding signal intensity,SpPex13,≤ 0
same,SPOT peptide array binding signal intensity,SpRvs167,467
same,SPOT peptide array binding signal intensity,SpSla1-D1-D2,≤ 0
same,SPOT peptide array binding signal intensity,SpSla1-D3,≤ 0
